D2 antagonist: HTS Assay for Allosteric Antagonists of the Human D2 Dopamine Receptor: Primary Screen for Antagonists. D(2) dopamine receptor (Homo sapiens), P14416. HEK293 TREx D2 cells, calcium flux, dopamine EC80. inhibition, % at 10 µM. hit rate 2% among 340,000. AID 485344, 2010; in the data active = inhibition above about 30%; inactive = below that, where a call was filed; also: 0% is about no effect
Target sequence (P14416 whole entry, looked up): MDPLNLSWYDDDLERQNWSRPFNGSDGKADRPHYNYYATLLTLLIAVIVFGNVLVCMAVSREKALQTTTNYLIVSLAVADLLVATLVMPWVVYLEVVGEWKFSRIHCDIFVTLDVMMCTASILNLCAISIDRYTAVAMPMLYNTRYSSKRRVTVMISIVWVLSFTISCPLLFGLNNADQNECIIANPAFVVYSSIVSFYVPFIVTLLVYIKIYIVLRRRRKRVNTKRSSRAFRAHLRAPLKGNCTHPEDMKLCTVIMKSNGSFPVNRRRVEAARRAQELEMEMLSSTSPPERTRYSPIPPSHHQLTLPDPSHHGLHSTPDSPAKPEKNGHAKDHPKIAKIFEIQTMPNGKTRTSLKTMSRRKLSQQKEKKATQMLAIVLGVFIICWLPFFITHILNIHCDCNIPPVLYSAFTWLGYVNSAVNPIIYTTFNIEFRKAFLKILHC
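Tetracycline-induced HEK293 TREx cells expressing D2 receptor forced-coupled to calcium signalling, loaded with no-wash calcium dye. Compounds added and calcium flux read 180 s, then dopamine added at EC80 and read a further 180 s.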
D2 PAM-1: HTS Assay for Positive Allosteric Modulators of the Human D2 Dopamine Receptor: Primary Screen for Potentiators; HEK293 T-REx D2, calcium flux, EC20 dopamine potentiation; potentiation, % at 10 µM; hit rate 0.34% among 340,000;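 active = potentiation over 3 SD above the plate norm, cut at about 30% in these data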; also: 0% is about no effect
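Tetracycline-induced HEK293 T-REx cells force-coupled to calcium signalling expressed D2; compounds were pin-added after a 10 s baseline, read kinetically 180 s, then an EC20 dopamine challenge followed with a further 180 s calcium read.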
D2 PAM-2: Beta-Arrestin HTS for Positive Allosteric Modulators of the Human D2 Dopamine Receptor: Potentiators. D(2) dopamine receptor (Homo sapiens), P14416. DiscoveRx D2 beta-arrestin cells, luminescence, 90 min; 100% = 57 uM dopamine signal. potentiation, % (no concentration beside the values). hit rate 0.23% among 360,000. AID 624464, 2012; in the data active = potentiation above about 50%
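PathHunter beta-arrestin assay in DiscoveRx D2 cells. Compounds were added with an EC20 of dopamine (50 nM final) for 90 min at 37 deg C. Luminescence was read 1 h after detection reagent, with 57 uM dopamine as the EC100 control.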
D2 ag-1: Beta-Arrestin HTS for Positive Allosteric Modulators of the Human D2 Dopamine Receptor: Agonists | DiscoveRx PathHunter D2 beta-arrestin, luminescence, 90 min; 100% = 57 uM dopamine signal | hit rate 0.084% among 360,000 | activation, % (concentration not given with the values) | AID 624465, 2012 | D(2) dopamine receptor (Homo sapiens), P14416; in the data active = activation above about 40%
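DiscoveRx PathHunter D2 beta-arrestin cells (2,100/well) attached overnight, then compound-stimulated 90 min at 37 C in HBSS/10 mM HEPES/0.1% Tween-20 buffer; beta-galactosidase complementation read by luminescence after 1 h at ambient temperature. Dopamine 57 uM final (EC100) as control.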
D2 ag-2: HTS Assay for Allosteric Agonists of the Human D2 Dopamine Receptor: Primary Screen for Agonists | HEK293 T-REx D2 cells, calcium flux agonist mode | AID 485358, 2010 | D(2) dopamine receptor (Homo sapiens), P14416 | activation, % at 2 µM | hit rate 0.53% among 340,000;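 active = activation over 3 SD above normal in the single-dose calcium agonist read, cut at about 30% in these data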; also: 0% is about no effect
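Calcium-flux readout, 1 cycle/sec over 180 s following compound pin transfer, in inducible HEK293 Trex D2 cells (force-coupled); dopamine controls included. Positive calcium responses during this window marked compounds as potential agonists.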
An asterisk follows results filed as active. Rows were chosen to be rich in hits. Some 2.4% of all compounds tested hit in one or more screens of this group.

N#Cc1c(SCc2ccccc2)sc(C(=O)c2ccccc2)c1N was read as D2 antagonist 65*, D2 PAM-1 -12, D2 PAM-2 -1, D2 ag-1 -2 and D2 ag-2 0.
For COc1ccc(-c2cc(C(F)(F)F)n3nc(C(=O)Nc4cc(Cl)cc(Cl)c4)cc3n2)cc1 the results were D2 PAM-1 4 and D2 ag-2 0.
`N/C(=N\OC(=O)c1ccc(Cl)cc1Cl)c1ccccc1` gave D2 antagonist 15, D2 PAM-1 -1, D2 PAM-2 inconclusive, D2 ag-1 inconclusive and D2 ag-2 -1.
CCCCn1c(CCC(=O)O)ccc1-c1cccs1 was read as D2 antagonist 40*, D2 PAM-1 -16, D2 PAM-2 -9, D2 ag-1 0 and D2 ag-2 0.
Screening O=C(O)C1CCCCC1C(=O)Nc1ccccn1 (stereo not given) returned D2 antagonist 41*, D2 PAM-1 -8, D2 PAM-2 2, D2 ag-1 -3 and D2 ag-2 1.
Screening CN1C(C(=O)NCc2cccc(C(F)(F)F)c2)CC2Cn3c(nc4cc5ccccc5cc43)C21 (stereo not given) returned D2 antagonist 43*, D2 PAM-1 7, D2 PAM-2 -3, D2 ag-1 0 and D2 ag-2 1.
For CS(=O)(=O)N1CCC(C(=O)Nc2cc(C(F)(F)F)ccc2Cl)CC1 the results were D2 antagonist -7, D2 PAM-1 -12, D2 PAM-2 -14, D2 ag-1 -2 and D2 ag-2 0.
Cc1ccc(NC(=O)CCNC(=O)Nc2ccccc2)cc1S(=O)(=O)N(C)C was read as D2 antagonist 17, D2 PAM-1 2, D2 PAM-2 -5, D2 ag-1 -3 and D2 ag-2 0.
`COC(=O)c1ccc(CN2CCCC(CO)(Cc3ccccc3F)C2)cc1` (stereo not given) gave D2 antagonist 84*, D2 PAM-1 -20, D2 PAM-2 -1, D2 ag-1 -1 and D2 ag-2 -2.
Cn1c(C(=O)Nc2ccc3c(c2)OCO3)cc2c(=O)n(C)c3ccccc3c21 was read as D2 antagonist 15, D2 PAM-1 31*, D2 PAM-2 -1, D2 ag-1 -1 and D2 ag-2 -1.
COc1ccccc1CN1CC(C(=O)N2CCN(c3ccc(F)cc3)CC2)CC1=O (stereo not given) was read as D2 antagonist -9, D2 PAM-1 32*, D2 PAM-2 -11, D2 ag-1 0 and D2 ag-2 -1.
`O=C(CSc1nnc(COc2ccc(F)cc2)o1)N1CCCCC1` gave D2 antagonist 97*, D2 PAM-1 -15, D2 PAM-2 1, D2 ag-1 -3 and D2 ag-2 0.
`CCN1CCc2c(C#N)c(N3CCCCC3)nc(NCc3ccccc3)c2C1` gave D2 antagonist 11, D2 PAM-1 -22, D2 PAM-2 -28, D2 ag-1 -2 and D2 ag-2 0.
For CCc1nc(N2CCOCC2)c(C#N)c2c1COC(C)(C)C2 the results were D2 antagonist -14, D2 PAM-1 -1, D2 PAM-2 -3, D2 ag-1 2 and D2 ag-2 -3.
CCCn1c(N)c(C(=O)CSc2nnc(-c3cccs3)n2C2CC2)c(=O)[nH]c1=O was read as D2 PAM-2 20 and D2 ag-1 48*.
Screening Cc1ccc(C)c(OCCC(=O)OCC(=O)N2c3ccccc3NC(=O)C2(C)C)c1 returned D2 antagonist 42*, D2 PAM-1 -3, D2 PAM-2 -15, D2 ag-1 -3 and D2 ag-2 0.
For COc1cccc(NC(=O)Cn2c(=O)n(CCC(=O)NCc3ccccc3OC)c(=O)c3ccccc32)c1 the results were D2 PAM-1 -6.
For CCN(c1ccc(OC)cc1)S(=O)(=O)c1nnc(NC(=O)COc2ccccc2)s1 the results were D2 antagonist -9, D2 PAM-1 37*, D2 PAM-2 -6, D2 ag-1 5 and D2 ag-2 0.
